Several values for one entry are separate records, joined by “and”; a condition that tells them apart may be missing. Equal values may be shown once. Compounds without any hit were thinned out: in the full panel of roughly 83,000, 20% have a hit.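 96-well plates, one dose, 48 hours. Percent growth reported; active if below 10.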 Unmarked numbers belong to inactive results. Activity calls are given as the source filed them.

The assay concerns MDA-MB-468 breast. As to the kind of experiment: NCI-60 one-dose screen, 48 h (100 = growth as untreated, 0 = no growth, -100 = all killed). The following applies: 10 µM unless noted.
As to `CCC(C)(C)c1cc(O)c(C(C)(C)CC)cc1O`, the growth was -2.33% (active). For the molecule `O=S(=O)(c1ccccc1)n1ccc(-c2ccc3c(c2)CCO3)n1`, the growth is 42.4%. As to `CN1CCN(CC(=O)Nc2ccc(-c3nc4ccccc4s3)cc2)CC1`, the growth was -11.4% (active). Consider `C=Cc1cc[n+](CCCCCCCCCCCC)cc1`, for which the growth is 102%. On to `CCOC(=O)c1c(C(F)(F)F)n([O-])c2ccc(OC)cc2[n+]1=O`, for which the growth was -22.2% (active). `N#CC1=C(N)Oc2c(c(N)nn2-c2ccccc2)C1c1ccc(Cl)cc1Cl` (centres undefined): the growth was 129%. As for `Cc1cccc(C)c1NC(=O)CSC(=S)N1CCN(CCOCCO)CC1`, the growth is 127%. With `CCCCCCCCCCCCCCCC[N+](C)(CCO)Cc1cnc[nH]1` (centres undefined) the figure was -16% (active). With `CC1=C2[C@@H](CC1)[C@]1(C)O[C@@](C3CCCCC3)(C[C@H]1OC(=O)CO)[C@H]2OC(=O)/C=C/c1ccccc1` the figure was 87.6%; with `C#Cc1cccc(NC(=O)c2ccccc2NC(=O)CCl)c1`, 76.1% [8.25 µM]; with `COc1cc2c(=O)n(CCCN(C)C)c3c4cc[nH]c4ncc3c2cc1OC`, 81.5%. Turning to `CC#CC(=O)N1CCC[C@H]1c1nc(-c2ccc(C(=O)Nc3ccccn3)cc2)c2c(N)nccn12`, the growth was 59.6%. For `O=Nc1ccc(O)cc1`, the growth is 78.3% and 93.9%.

Regarding `C[C@@H]1O[C@@H](O[C@@H]2C[C@H](c3ccc4c(c3O)C(=O)C3=C(C4=O)[C@@]4(O)C(=O)C[C@](C)(O)C[C@@]4(O)C=C3)O[C@H](C)[C@H]2O)CC[C@@H]1O[C@H]1C[C@@H](O)[C@H](O)[C@@H](C)O1`, the growth is 106%. `COc1cc(C(=O)N/N=C/c2cc3cc(OCc4ccccc4)ccc3nc2OC)cc(OC)c1OC`: the growth was 85.2%. In the case of `c1ccc(/C(=N\N=C(/c2ccccc2)c2cccs2)c2cccs2)cc1` it was 105%; in that of `O=C(CCc1nnc2sc(-c3ccccc3)nn12)c1nc2ccccc2[nH]1`, 87.3%; in that of `CC1=CC(=NC(=O)CBr)C=C/C1=N\S(=O)(=O)c1ccccc1`, 66%. In the case of `Cc1ccc(Nc2nc(-c3ccc(F)cc3)c(C#N)c(=O)n2C)cc1` it was 62.1%; in that of `COc1ccc(C2CC(=O)c3c(O)c(OC)c(OC)c(OC)c3O2)cc1O` (centres undefined), 8.92% (active). For the molecule `O=C(/C=C/c1ccc(C(F)(F)F)cc1)c1ccc(Nc2nc(NCCO)nc(Nc3ccc(Cl)cc3)n2)cc1`, the growth was 69.4%. For the molecule `CCOC(=O)c1[nH]c(C)c(C(=O)O)c1C`, the growth was 108%. With `COc1ccc2c(c1)c(-c1nc(-c3c[nH]c4ncccc34)cs1)cn2CCN`, the growth is 1.91% (active). In the case of `O=C(CN1CCOCC1)NNc1ncnc2ccccc12`, the growth was 55.9%.

Turning to `C=C1C(=O)O[C@@H]2/C=C(/C)C3=CC(=O)[C@@](C)(C[C@H](OC(=O)/C(C)=C\C)[C@@H]12)O3`, the growth was -43.6% (active).

`C=C(C)[C@@H]1CC[C@]2(C(=O)Nc3ccccn3)CC[C@]3(C)[C@H](CC[C@@H]4[C@@]5(C)CCCNC(C)(C)[C@@H]5CC[C@]43C)[C@@H]12`: the growth is -13.8% (active).

Regarding `CCCCN1C(=O)/C(=c2\sc3n(c2=O)NC2C(N=3)N(CC)C(=O)N2CC)c2ccccc21` (centres undefined), the growth was 14.3%. In the case of `CC(C)(C)c1cc(NC(=O)Nc2ccc(-c3cn4c(n3)sc3cc(OCCN5CCOCC5)ccc34)cc2)no1`, the growth was 12.4% and 30.6%. As for `Cc1ccc(C(F)(F)F)cc1N1CCN(C(=O)[C@H]2C[C@H]2c2ccc(C(F)(F)F)nc2)CC1`, the growth was 65.6%. Turning to `CC[C@]1(O)C[C@H]2CN(CCc3c([nH]c4ccccc34)C(C(=O)OC)(c3cc4c(cc3OC)N(C)[C@H]3[C@@](O)(C(=O)OC)[C@H](OC(C)=O)[C@]5(CC)[C@@H]6C[C@@H]6CN6CC[C@]43[C@@H]65)C2)C1` (some centres undefined), the growth is 28.1%. As to `Cc1nc(-c2cc3ccccc3oc2=O)ccc1C(=O)/C=C/c1ccc(Cl)c(Cl)c1`, the growth is 110%. On to `O=S(=O)(NCCNc1nccc(-c2c(-c3ccc(O)cc3)nc3sccn23)n1)c1cccc2ccccc12`, for which the growth was 94.6%. Turning to `C=C(C)[C@@H]1CC[C@]2(C(=O)n3ccnc3)CC[C@]3(C)[C@H](CC[C@@H]4[C@@]5(C)CCCNC(C)(C)[C@@H]5CC[C@]43C)[C@@H]12`, the growth was -11.1% (active). In the case of `CSc1nccc(-c2c(-c3ccc(F)c(OCc4ccc(F)cc4)c3)nc3sccn23)n1` it was 23.3%.

For the origin of these results see PubChem BioAssay (NCI).
